# Source: PubChem BioAssay AID488864 (Broad Institute, 2010)
# Results with a measured potency or affinity are listed apart. Calls of active or inactive are those of the source.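 Rule for the calls: active = ATP signal reduced by compound, with fitted active dose under ten times the top valid tested dose; inactive = the rest, compounds that increase ATP levels included.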
# Assay: cellular ATP toxicity in rat beta cells – cell-based, CellTiter-Glo luminescence, INS-1E, dry powder, cytotoxicity control for beta-cell cytokine protection project, dose response (AID 488864)
# Conditions: INS-1E rat beta cells, 48 h, no cytokines; series mostly up to 26 µM
row,SMILES,outcome
1,C[C@@H]1CN([C@@H](C)CO)C(=O)c2cccc(NC(=O)Nc3ccc(F)cc3)c2O[C@H]1CN(C)S(=O)(=O)c1ccc(Cl)cc1,inactive
2,COc1ccc(S(=O)(=O)N(C)C[C@H]2Oc3c(NC(=O)Nc4cccc5ccccc45)cccc3C(=O)N([C@@H](C)CO)C[C@@H]2C)cc1,inactive
3,C[C@@H]1CN([C@@H](C)CO)C(=O)c2cccc(NC(=O)Nc3cccc4ccccc34)c2O[C@H]1CN(C)C(=O)Nc1ccc(C(F)(F)F)cc1,inactive
4,Cc1ccc(S(=O)(=O)N(C)C[C@@H]2Oc3c(NC(=O)Nc4ccccc4)cccc3C(=O)N([C@H](C)CO)C[C@H]2C)cc1,inactive
5,COc1ccc(S(=O)(=O)N(C)C[C@@H]2Oc3c(NC(=O)Nc4ccccc4)cccc3C(=O)N([C@@H](C)CO)C[C@H]2C)cc1,inactive
6,C[C@@H]1CN([C@@H](C)CO)C(=O)c2cccc(NC(=O)Nc3cccc4ccccc34)c2O[C@H]1CN(C)S(=O)(=O)c1ccc(F)cc1,inactive
7,COc1ccc(S(=O)(=O)N(C)C[C@@H]2Oc3c(NC(=O)c4ccc(-c5nccs5)cc4)cccc3C(=O)N([C@@H](C)CO)C[C@H]2C)cc1,inactive
8,COc1ccc(S(=O)(=O)N(C)C[C@@H]2Oc3c(NS(=O)(=O)c4ccc(F)cc4)cccc3C(=O)N([C@@H](C)CO)C[C@H]2C)cc1,inactive
9,COc1ccc(S(=O)(=O)N(C)C[C@@H]2Oc3ccc(NC(=O)Nc4cccc5ccccc45)cc3C(=O)N([C@@H](C)CO)C[C@H]2C)cc1,inactive
10,COc1ccccc1S(=O)(=O)N(C)C[C@@H]1Oc2c(NC(=O)Nc3cccc4ccccc34)cccc2C(=O)N([C@@H](C)CO)C[C@H]1C,inactive
11,COc1ccc(S(=O)(=O)N(C)C[C@@H]2Oc3c(NC(=O)Nc4cccc5ccccc45)cccc3C(=O)N(C(C)C)C[C@H]2C)cc1,inactive
12,COc1ccc(S(=O)(=O)N(C)C[C@@H]2Oc3c(NC(=O)Nc4cccc5ccccc45)cccc3C(=O)N([C@@H](C)CO)C[C@H]2C)cc1Cl,inactive
13,COc1ccc(S(=O)(=O)N(C)C[C@@H]2Oc3c(NS(C)(=O)=O)cccc3C(=O)N([C@@H](C)CO)C[C@H]2C)cc1,inactive
14,C[C@@H]1CN([C@@H](C)CO)C(=O)c2cccc(NC(=O)Nc3cccc4ccccc34)c2O[C@H]1CN(C)S(=O)(=O)c1ccc2c(n1)N(C)CCO2,inactive
15,C[C@@H]1CN([C@@H](C)CO)C(=O)c2cccc(NC(=O)Nc3ccccc3)c2O[C@H]1CN(C)S(=O)(=O)c1ccc(Cl)cc1,inactive
16,C[C@@H]1CN([C@@H](C)CO)C(=O)c2cccc(NC(=O)Nc3cccc4ccccc34)c2O[C@H]1CN(C)C(=O)Nc1ccc2c(c1)OCO2,inactive
17,C[C@@H]1CN([C@@H](C)CO)C(=O)c2cccc(NC(=O)Nc3cccc4ccccc34)c2O[C@H]1CN(C)S(=O)(=O)c1ccc2c(c1)OCC2,inactive
18,COc1ccc(S(=O)(=O)N(C)C[C@@H]2Oc3c(NC(=O)Nc4ccccc4)cccc3C(=O)N([C@H](C)CO)C[C@H]2C)cc1,inactive
19,COc1ccc(S(=O)(=O)N(C)C[C@@H]2Oc3c(NC(=O)Nc4cccc5ccccc45)cccc3C(=O)N([C@H](C)CO)C[C@@H]2C)cc1,inactive
20,COc1ccc(S(=O)(=O)N(C)C[C@@H]2Oc3c(NC(=O)Nc4ccc5c(c4)OCO5)cccc3C(=O)N([C@@H](C)CO)C[C@H]2C)cc1,inactive
21,COc1ccc(S(=O)(=O)N(C)C[C@@H]2Oc3c(NC(=O)NC4CCCCC4)cccc3C(=O)N([C@@H](C)CO)C[C@H]2C)cc1,inactive
22,Cc1ccc(S(=O)(=O)N(C)C[C@@H]2Oc3c(NC(=O)Nc4ccc(F)cc4)cccc3C(=O)N([C@@H](C)CO)C[C@H]2C)cc1,inactive
23,C[C@@H]1CN([C@@H](C)CO)C(=O)c2cccc(NC(=O)Nc3cccc4ccccc34)c2O[C@H]1CN(C)S(=O)(=O)c1ccc2c(c1)oc(=O)n2C,inactive
24,C[C@@H]1CN([C@@H](C)CO)C(=O)c2cccc(NC(=O)Nc3cccc4ccccc34)c2O[C@H]1CN(C)S(=O)(=O)c1ccc2ncsc2c1,inactive
25,COc1ccc(S(=O)(=O)N(C)C[C@@H]2Oc3c(NS(=O)(=O)c4cn(C)cn4)cccc3C(=O)N([C@@H](C)CO)C[C@H]2C)cc1,inactive
26,Cc1ccc(S(=O)(=O)N(C)C[C@@H]2Oc3c(NC(=O)Nc4cccc5ccccc45)cccc3C(=O)N([C@H](C)CO)C[C@H]2C)cc1,inactive
27,COc1ccc(S(=O)(=O)N(C)C[C@H]2Oc3c(NC(=O)Nc4cccc5ccccc45)cccc3C(=O)N([C@H](C)CO)C[C@@H]2C)cc1,inactive
28,C[C@@H]1CN([C@@H](C)CO)C(=O)c2cccc(NC(=O)Nc3cccc(Cl)c3Cl)c2O[C@H]1CN(C)S(=O)(=O)c1ccc2c(c1)OCCO2,inactive
29,COc1ccc(NC(=O)N(C)C[C@@H]2Oc3c(NC(=O)Nc4cccc5ccccc45)cccc3C(=O)N([C@@H](C)CO)C[C@H]2C)cc1,inactive
